Assay results from PubChem BioAssay (NCATS).
Several values for one entry are separate records, joined by “and”; a condition that tells them apart may be missing. Equal entries are not always repeated. Records with an inconclusive call do not appear. Activity calls are given as the source filed them. Calls come from the whole dose curve; as a rule, active = well fitted curve in the direction sought with a large enough effect; inconclusive = small, poorly fitted or top-dose-only effect, or another doubt; inactive = no such curve, though single readings can be large; an effect the other way counts as inactive or inconclusive.

Key:
[1] = Viability qHTS for spleen associated tyrosine kinase inhibitor (SYKi) naive MV4-11 cells (AID 1963823); note: nearly all actives have a fitted effect of over 40% in size
How it was run: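 Luminescence from CellTiter-Glo, developed 10 min at room temperature, gave viability of MV4-11 cells never exposed to SYK inhibitor. Cells (500/well) had been incubated with compounds for 72 hr under standard culture conditions.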

[2] = Quantitative highthroughput screen to assess conditional lethalithy of NOMO1 cells grown in RPMI1640 with untreated serum (RPMI+s) (AID 1963876); note: nearly all actives have a fitted effect of over 35% in size;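 for Viability: 100% = DMSO wells and 0% = empty wells without cells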
How it was run: (§1)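 Each medium arm—HPLM with 10% dialyzed FBS, or RPMI1640 with 5 mM glucose and 10% untreated or dialyzed FBS—was screened against an 11-point, 3-fold compound titration for 48 h at 37 °C, with CellTiter-Glo luminescence as endpoint.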

[3] = Quantitative highthroughput screen to assess conditional lethalithy of NOMO1 cells grown in RPMI1640 with dialyzed fetal bovine serum (RPMI+ds) (AID 1963877); note: nearly all actives have a fitted effect of over 30% in size;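 for Viability: series mostly up to about 46 µM; 100% = DMSO control wells and 0% = empty wells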
How it was run: as §1

[4] = Quantitative highthroughput screen to assess conditional lethalithy of NOMO1 cells grown in Human Plasma-Like Medium with dialyzed fetal bovine serum (HPLM+ds) (AID 1963878); note: nearly all actives have a fitted effect of over 35% in size;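 for Viability: 100% = DMSO wells and 0% = empty wells on each plate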
How it was run: as §1

[5] = Quantitative highthroughput screen to assess conditional lethalithy of P12 Ichikawa cells grown in Human Plasma-Like Medium with dialyzed fetal bovine serum (HPLM+ds) (AID 1963879); conditions: Potency: viability; note: nearly all actives have a fitted effect of over 35% in size; for Viability: series mostly up to about 46 µM
How it was run: as §1

[6] = Quantitative highthroughput screen to assess conditional lethalithy of P12 Ichikawa cells grown in RPMI1640 with dialyzed fetal bovine serum (RPMI+ds) (AID 1963880); conditions: Potency: P12-Ichikawa viability; note: nearly all actives have a fitted effect of over 35% in size;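 for Viability: 100% = DMSO wells and 0% = empty wells on each plate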
How it was run: as §1

[7] = Quantitative highthroughput screen to assess conditional lethalithy of P12 Ichikawa cells grown in RPMI1640 with untreated serum (RPMI+s) (AID 1963881); conditions: Potency: viability; note: nearly all actives have a fitted effect of over 35% in size;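 for Viability: series mostly up to about 46 µM; 100% = DMSO wells and 0% = empty wells without cells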
How it was run: as §1

[8] = Quantitative highthroughput screen to assess conditional lethalithy of SEM cells grown in RPMI1640 with unreated serum (RPMI+s) (AID 1963883); note: nearly all actives have a fitted effect of over 35% in size;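 for Viability: 100% = DMSO wells and 0% = empty wells without cells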
How it was run: as §1

[9] = Quantitative highthroughput screen to assess conditional lethalithy of SEM cells grown in RPMI1640 with dialyzed fetal bovine serum (RPMI+ds) (AID 1963884); note: nearly all actives have a fitted effect of over 35% in size;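 for Viability: series mostly up to about 46 µM; 100% = DMSO control wells and 0% = empty wells without cells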
How it was run: as §1

[10] = Cellular viability qHTS for adrenocortical cancer (ACC) cell line SW-13 (AID 1963989); conditions: SW-13 ACC cells viability, CellTiter-Glo, 48 h; activity (max response): active compounds read low; note: nearly all actives have a fitted effect of over 65% in size;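 for activity (max response): cells grown in serum-free medium with ITS supplement; % is set by controls: 0 for no effect and ±100 for the full control effect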
How it was run: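 Compound titrations (up to 46 uM final, in DMSO) were applied to SW-13 cells for 48 h at 37C/5% CO2. Reading used CellTiter-Glo after 20 min at room temperature; fitted curves yielded IC50 and efficacy.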

[11] = Cellular viability qHTS for adrenocortical cancer (ACC) cell line NCI-H295R (AID 1963990); note: nearly all actives have a fitted effect of over 60% in size
How it was run: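 Readout: CellTiter-Glo luminescence, 20 min RT. Exposure: 48 h, 37C/5% CO2. Cells: NCI-H295R, ITS-DMEM serum-free. Range: up to 46 uM. Analysis: 4PL fit, IC50 plus efficacy.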

[12] = Quantitative highthroughput screen to assess conditional lethalithy of SEM cells grown in Human Plasma-Like Medium with dialyzed fetal bovine serum (HPLM+ds) (AID 1963882); note: nearly all actives have a fitted effect of over 35% in size; for Viability: series mostly up to about 46 µM
How it was run: as §1
Potency is the fitted concentration of half-maximal effect.

Cc1ccnc(NS(=O)(=O)c2ccc(NC(=O)Nc3ccc(S(=O)(=O)Nc4nccc(C)n4)cc3)cc2)n1
inactive: Potency [1] | activity (max response) [10] -24.6% | Potency [11]
active: Potency [2] 296 nM | Potency [3] 469 nM | Potency [4] 118 nM | Potency [5] 264 nM | Potency [6] 332 nM | Potency [7] 469 nM | Potency [8] 83.3 nM | Potency [9] 105 nM

O=C(NCCS(=O)(=O)c1ccc(C(F)(F)F)cn1)c1ccc(Cl)cc1
inactive: Potency [1] | Potency [2] | Potency [3] | Potency [4] | Potency [5] | Potency [6] | Potency [12] | Potency [8] | Potency [9] | activity (max response) [10] 0.68% | Potency [11]

CN1C[C@H]2c3ccccc3Oc3ccc(Cl)cc3[C@@H]2C1
active: Potency [1] 26.6 µM | Potency [8] 26400 nM
inactive: Potency [2] | Potency [3] | Potency [4] | Potency [5] | Potency [6] | Potency [7]

COc1ccc(-c2nc(N3CCOCC3)c3sc(CN(C)c4ncc(C(=O)NO)cn4)cc3n2)cn1
active: Potency [1] 0.0148 µM | Potency [2] 20.9 nM | Potency [3] 23.5 nM | Potency [4] 16.6 nM | Potency [5] 20.9 nM | Potency [6] 23.5 nM | Potency [7] 18.7 nM | Potency [12] 11.8 nM | Potency [8] 7.4 nM | Potency [9] 13.2 nM | Potency [11] 89.1 nM

NCCS(=O)(=O)O
inactive: Potency [1] | Potency [2] | Potency [3] | Potency [4] | Potency [5] | Potency [6] | Potency [7] | Potency [12] | Potency [8] | Potency [9] | activity (max response) [10] 6.15% and -3.63% | Potency [11]

COc1cc(NS(=O)(=O)c2ccc(N)cc2)nc(OC)n1
inactive: Potency [1] | Potency [2] | Potency [3] | Potency [4] | Potency [5] | Potency [6] | Potency [7] | Potency [8] | Potency [9] | activity (max response) [10] -1.49% | Potency [11]

NS(=O)(=O)NCCNc1nonc1C(=Nc1ccc(F)c(Br)c1)NO
active: Potency [2] 2630 nM | Potency [3] 8310 nM | Potency [5] 2340 nM | Potency [6] 8310 nM | Potency [7] 5240 nM | Potency [12] 16600 nM | Potency [8] 3310 nM | Potency [9] 9330 nM
inactive: Potency [1]

OCCCNc1cc(-c2ccnc(Nc3cccc(Cl)c3)n2)ccn1
active: Potency [1] 82 nM and 83.3 nM | Potency [2] 187 nM | Potency [3] 209 nM | Potency [4] 235 nM | Potency [5] 662 nM | Potency [6] 469 nM | Potency [7] 526 nM | Potency [12] 166 nM | Potency [8] 235 nM | Potency [9] 209 nM | Potency [10] 447 nM | Potency [11] 316 nM

N[C@@]1(C(=O)O)CS(=O)(=O)[C@H]2[C@H](C(=O)O)[C@H]21
inactive: Potency [1] | Potency [2] | Potency [4] | Potency [5] | Potency [6] | Potency [7] | activity (max response) [10] 10.9% | Potency [11]

CN1CCC(=C2c3ccccc3CCc3sccc32)CC1
active: Potency [1] 14.8 µM
inactive: Potency [2] | Potency [5] | Potency [7] | Potency [8]

COC(=O)Nc1nc2ccc(C(=O)c3ccc(F)cc3)cc2[nH]1
active: Potency [1] 731 nM and 332 nM | Potency [10] 355 nM | Potency [11] 112 nM
inactive: Potency [2] | Potency [3]

CCOC(=O)[C@@H](N)CCC(=O)N[C@@H](CSCc1ccccc1)C(=O)N[C@@H](C(=O)OCC)c1ccccc1
inactive: Potency [3] | Potency [5] | Potency [6] | Potency [7] | Potency [12] | Potency [8] | Potency [9] | activity (max response) [10] -10.6%
active: Potency [1] 5.9 µM

CCCc1cc(=O)[nH]c(=S)[nH]1
inactive: Potency [1] | activity (max response) [10] 3.86% and 14.9% | Potency [11]
active: Potency [2] 9350 nM | Potency [5] 10500 nM | Potency [6] 16600 nM | Potency [7] 14800 nM

N#Cc1ccnc(N2C(=O)CC[C@H]2C(=O)N(c2cncc(F)c2)[C@H](C(=O)NC2CC(F)(F)C2)c2ccccc2Cl)c1
inactive: Potency [1] | activity (max response) [10] 6.3% | Potency [11]
active: Potency [2] 2340 nM | Potency [5] 1480 nM | Potency [7] 2950 nM | Potency [12] 3310 nM | Potency [8] 1320 nM

O=C1C(c2c(O)[nH]c3ccccc23)=Nc2ccccc21
inactive: Potency [1] | Potency [2] | Potency [3] | Potency [5] | Potency [6] | Potency [7] | Potency [12] | Potency [8] | Potency [9] | activity (max response) [10] -5.8% | Potency [11]

NC(=O)c1cccc2[nH]c(-c3ccc([C@H]4CCCN4)cc3F)nc12
active: Potency [1] 20.6 µM | Potency [3] 18700 nM
inactive: Potency [2] | activity (max response) [10] -3%

CCN1CCN(CC(=O)Nc2ccc(-c3cccc4c(=O)cc(N5CCOCC5)oc34)c3sc4ccccc4c23)CC1
active: Potency [1] 422 nM and 407 nM | Potency [2] 4180 nM | Potency [3] 3720 nM | Potency [8] 1050 nM | Potency [9] 1320 nM | Potency [10] 9000 nM

Cc1ccccc1N1C(=O)c2cc(S(N)(=O)=O)c(Cl)cc2NC1C (configuration not stated)
inactive: Potency [1] | Potency [2] | Potency [4] | Potency [5] | Potency [6] | Potency [7] | Potency [12] | Potency [9] | activity (max response) [10] 17.3% | Potency [11]

O=C(CCN1CCN(C(=O)OCc2cc(Cl)cc(Cl)c2)CC1)c1ccc2[nH]c(=O)oc2c1
active: Potency [1] 20.6 µM and 8.33 µM
inactive: Potency [3] | Potency [4] | activity (max response) [10] -15.7%
